This is a sample that favours compounds with a hit; in the whole collection about 9.1% have one here.
Htt clearance: compounds clearing mutant huntingtin protein; HeLa Exon1htt(103Q)mCFP, aggregate imaging; zero = plate's median compound well; inhibition, % at 1.5 µM; 47,000 tested, 0.42% active;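 active = inhibition of aggregate fluorescence above about 70%, also judged a hit by eye on the cell image, limit read from the data, passing the limit was not always enough; inconclusive = no rule stated for this call; inactive = not judged a hit on image review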;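 note: cells exposed to compound for three days before fixation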
M1 antag: blocks the rat M1 muscarinic receptor response to acetylcholine; AID 628; P08482; 64,000 tested, 3.4% active; CHO-M1 cells, Fluo-4 calcium, ACh EC80 antagonist mode; hits give low values; B-score at 10 µM;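 active = calcium fluorescence response, raw or row-and-column corrected B-score, differing from the plate sample mean either way at a set confidence level, mostly lower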
M1 ag: activates the M1 muscarinic receptor; CHO-M1 cells, Fluo-4 calcium fluorescence, agonist mode; hits give high values; B-score at 10 µM; 64,000 tested, 3% active; AID 626;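 active = fluorescence rise, raw or as B-score row- and column-corrected plate score, outside the 99.7% band of its plate's samples, either direction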
D1 allo mod: allosteric modulators of human D1 dopamine receptor | HEK293 D1, CRE-luciferase, dopamine EC30 potentiation; actives deviate in either direction | B-score at 10 µM | 58,000 tested, 5.9% active | AID 641;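 active = luminescence count or its row- and column-corrected plate score outside the 99.7% band of the plate's sample wells, on either side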
Target sequence (P21728 whole entry, looked up): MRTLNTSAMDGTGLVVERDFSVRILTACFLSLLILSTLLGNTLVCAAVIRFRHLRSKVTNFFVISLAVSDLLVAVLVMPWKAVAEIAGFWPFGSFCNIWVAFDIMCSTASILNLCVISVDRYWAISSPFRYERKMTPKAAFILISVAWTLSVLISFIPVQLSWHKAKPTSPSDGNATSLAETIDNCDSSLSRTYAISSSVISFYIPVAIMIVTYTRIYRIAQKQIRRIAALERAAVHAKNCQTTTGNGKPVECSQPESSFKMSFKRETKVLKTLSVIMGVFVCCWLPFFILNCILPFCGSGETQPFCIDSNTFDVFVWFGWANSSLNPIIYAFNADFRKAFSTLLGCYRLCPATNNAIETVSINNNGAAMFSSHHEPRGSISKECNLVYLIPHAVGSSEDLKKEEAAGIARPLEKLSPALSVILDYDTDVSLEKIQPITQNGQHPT
M1 antag confirm: confirmation of rat M1 muscarinic receptor antagonists; shares compounds with M1 antag; CHO-M1 cells, Fluo-4 calcium, ACh EC80 antagonism; hits give low values; calcium response (max-min fluorescence) at 10 µM; 1,700 tested, 43% active; AID 677;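 active = calcium response below the same-plate mean of wells given acetylcholine alone at its 80%-effect dose, minus 3 SD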;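 note: raw fluorescence intensity difference in arbitrary instrument units and not normalized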
mGluR4 antag: selectivity test for M1 antagonists: human mGluR4 receptor; shares compounds with M1 antag; CHO-mGluR4 calcium flux, Fluo-4 fluorescence, glutamate EC80; hits give low values; fluorescence response (max-min) at 10 µM; 1,700 tested, 0.9% active; AID 678;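 active = fluorescence response below the plate's average for near-maximal glutamate wells, less 3 SD of those wells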;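 note: raw unnormalized fluorescence span taken in the window right after glutamate addition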
An asterisk follows results filed as active; ? = inconclusive; . = no result shown.

SMILES | Htt clearance | M1 antag | M1 ag | D1 allo mod | M1 antag confirm | mGluR4 antag
COc1ccc(N2C(=O)CC(N3CCN(C4CCc5ccccc5C4)CC3)C2=O)cc1 (configuration not stated) | 29 | -2.3* | 0.049 | -0.35 | 435 | 223
CCCCOC(=O)/C(=C\c1ccc([N+](=O)[O-])o1)NC(=O)c1ccccc1 | -123 | . | . | . | . | .
Brc1cnc(N2CCOCC2)nc1N1CCCCC1 | -8 | 0.047 | 0.48 | 0.99 | . | .
COc1ccc(CCNC(=O)CSC2=Nc3ccccc3C3=NC(C(C)C)C(=O)N23)cc1OC (configuration not stated) | -8 | -3.5* | -1.4 | -0.036 | 565 | 228
O=S(=O)(c1ccc(NCC2CCCCC2)nc1)N1CCOCC1 | -51 | -4.3* | 0.66 | 0.28 | 554* | 205
COc1ccc(-c2noc(CCC(=O)NCC3CCN(Cc4cccc(C)c4)CC3)n2)cc1 | . | -3.6* | 3.4 | -0.21 | 399* | 240
CCN1CC2=C(OC(N)=C(C#N)C2c2ccccc2)/C(=C\c2ccccc2)C1 (configuration not stated) | . | -1.2 | 5.3 | . | . | .
Cc1nc2c(o1)CCc1ccccc1C2N1CCN(C)CC1 (configuration not stated) | 5 | -15* | -0.62 | . | 20* | 254
CC(=O)N1CCN(c2ccc(Oc3nnnn3-c3ccccc3)cc2)CC1 | . | -0.66 | -0.36 | -0.9 | . | .
CC(=O)c1ccc(OCC(O)CN2C(C)(C)CC(O)CC2(C)C)cc1 (configuration not stated) | 18 | -3.1* | 0.087 | 0.5 | 622 | 243
Cc1sc(NC(=O)C2CC=CCC2C(=O)O)c(C(=O)OC(C)C)c1C (configuration not stated) | -26 | . | . | . | . | .
O=C1C(c2ccncc2)N(CCC2=CCCCC2)C(=O)CN1C1CCCCC1 (configuration not stated) | 28 | -0.0055 | -0.67 | -0.4 | . | .
C=CCN1C(=O)C2(c3ccccc31)C1CCCC=C1C(C#N)=C(N)C2(C#N)C#N (configuration not stated) | . | 0.05 | -0.73 | 0.4 | . | .
CCOC(=O)N1CCN(C(=O)c2ccc3c(=O)n4c(nc3c2)CCCCC4)CC1 | . | -5.3* | -0.088 | -0.024 | 300* | 215
Cc1cc(N2CCOCC2)nc2ccc(NC(=O)CCC(=O)N3CCCCC3)cc12 | -49 | -2.6* | -0.0012 | -0.16 | 524 | 170
CCc1cc2c(=O)c(-c3cnn(-c4ccccc4)c3)coc2c(CN2CCOCC2)c1O | -44 | -4.2* | 0.75 | 0.063 | 528 | 193
O=C(Cn1ccc2ccccc2c1=O)N1CCN(Cc2ccc3c(c2)OCO3)CC1 | 10 | -2.8* | 0.07 | 0.67 | 570 | 181
O=C(Cn1c(-c2cscn2)nc2ccccc21)Nc1ccccc1F | 4 | . | . | . | . | .
Clc1cccc(-c2nnc(-c3ccccc3)o2)c1 | -49 | -1.7* | -0.33 | . | 699 | 252
O=C(CN(Cc1ccccc1F)C(=O)Cn1nnc(-c2cccs2)n1)NCC1CCCO1 (configuration not stated) | . | -0.38 | -0.96 | 0.0049 | . | .
Cc1cc(N2CCN(C(=O)c3ccco3)CC2)n2nc(C)nc2n1 | . | -0.75 | -0.36 | 0.011 | . | .
Cc1ccc2nc(-c3cc(N)cc(N)c3)oc2c1 | 32 | . | . | . | . | .
CCOC(=O)c1cnc2ccc(Br)cc2c1NCCO | . | -0.017 | 0.41 | 2 | . | .
O=C(c1ccccc1Cl)N1CCCC(c2nc3c(nnn3Cc3ccccc3)c(=O)[nH]2)C1 (configuration not stated) | . | -0.34 | -0.22 | 1.4 | . | .
CCOC(=O)c1[nH]c2ccccc2c1NC(=O)CC(C)(C)C | . | 0.068 | -0.11 | 0.58 | . | .
SMILES | Htt clearance | M1 antag | M1 ag | D1 allo mod | M1 antag confirm | mGluR4 antag
O=C(Cn1cc(/C=N/O)c2ccccc21)N1CCOCC1 | . | -2.2* | -0.67 | -0.069 | 669 | 264
CCOC(=O)Cn1c(=N)n(CCOc2cccc(C)c2)c2ccccc21 | 24 | -0.8* | -1.5 | -0.93 | 603 | 229
Cn1c(SCC(=O)N2CCCc3ccccc32)nc2cccnc21 | -8 | . | . | . | . | .
Cc1cc(O)c(/C=N/c2ccccn2)c(=O)o1 | . | 0.57 | -0.81 | -0.024 | . | .
Cc1cc(C=O)c(C)n1-c1ccc(N2CCCC2)c([N+](=O)[O-])c1 | -6 | . | . | . | . | .
O=C(Cc1sc(-c2ccccc2Cl)nc1-c1ccccc1)Nc1ccc(F)cc1 | 21 | . | . | . | . | .
CC1CCCCN1CCNC(=O)c1cc2c(-c3ccccc3F)nn(C)c2s1 (configuration not stated) | . | -5.5* | -0.1 | -5.7* | 374* | 207
CCOc1ccc(-c2noc(CCC(=O)O)n2)cc1 | -319 | -0.87* | -0.66 | . | 638 | 240

Source: PubChem
